Source: PubChem BioAssay (NCATS)
Inconclusive results are not listed. Active and inactive are the calls of the source. The call rests on the fitted dose curve; in most records, active means well fitted inhibition curve with a large enough effect; inconclusive means small, poorly fitted or top-dose-only effect; inactive means no such curve, though single readings can be large or run the other way.

Assay: Primary qHTS for small molecule stabilizers of the endoplasmic reticulum resident proteome: Secreted ER Calcium Modulated Protein (SERCaMP) assay (AID 1508630)
Conditions: SH-SY5Y GLuc-SERCaMP (Gaussia luciferase released on ER calcium loss) secretion, thapsigargin, luminescence; series mostly up to 38.4 µM
How it was run: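 The SH-SY5Y reporter protocol was run at 3 concentrations up to 38.3 uM (primary) or 11 concentrations (follow-up): 16 h compound, 100 nM thapsigargin for 4 h, then extracellular luciferase luminescence.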

Potency, inactive:
COc1ccccc1C1OC(=O)CC1C(=O)OC[C@@H]1CCCN2CCCCC12 (some centres not stated)
COc1cc2c(cc1OC)C1CCC3=C([C@H](C)OC3=O)N1CC2 (some centres not stated)
CC(=O)Nc1ccccc1C(=O)C(=O)O
O=C(O)c1ccc(-c2ccc3cc(C45CC6CC(CC(C6)C4)C5)c(O)cc3c2)cc1
Cc1nc2[nH]c(=O)[nH]c(=O)c2[nH]1
Nc1nc(=S)c2ncn([C@@H]3O[C@H](CO)[C@@H](O)[C@H]3O)c2[nH]1
COc1c2ccoc2nc2c(OC)c(O[C@@H]3O[C@H](C)[C@@H](O)[C@@H](O)[C@H]3O)ccc12
CC1(C)CCC[C@@]2(C)C1CC[C@@](C)(O)[C@@H]2CC[C@@](C)(O)C1CO1 (some centres not stated)
C[C@@H](C1[C@@H](O)CC2C3C=CC4C[C@@H](O)CC[C@]4(C)[C@H]3CC[C@@]21C)[C@@H]1CCCCN1 (some centres not stated)
O=C1N[C@@H](Cc2c[nH]c3ccccc23)C(=O)N[C@H]1Cc1c[nH]c2ccccc12
CC1=NN(c2ccc([N+](=O)[O-])cc2)C(=O)C1[N+](=O)[O-] (configuration not stated)
COc1cccc(C(=O)CC2c3c(c(Br)c4c(c3OC)OCO4)CCN2C)c1 (configuration not stated)
C=C(C)C(=O)OC[C@@H]1CCC[N@+]2(C)CCCCC12 (some centres not stated)
CCCCN(CC)CCOc1cccc2ccccc12
CN(C)C(=O)OC1=C(c2ccccc2)Sc2ccccc2-n2cccc21
Cc1nc(-c2coc3c(O)c(O)ccc3c2=O)cs1
CC1=CC(=O)CC(C)(C)C1(O)/C=C/C(C)=C/C(=O)O (configuration not stated)
